# Results taken from the supplement of paper PMC8728848.
# About 410 targets per protein were measured; listed, in parts, are those with the strongest signals and a random draw of the rest.
# What was measured:
# Assay in all cases: glycan array binding signal (z-score within array); higher = stronger binding
# Conditions in all cases: glycan notation: IUPAC condensed, linker removed
# [1] = system: Neu5Ac(a2-6)Gal(b1-4)GlcNAc(b1-2)Man(a1-6)Man(b1-4)GlcNAc(b1-4)GlcNAc
# Summary of the method: (§1)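 The Consortium for Functional Glycomics database supplied 3228 glycan arrays, of which those lacking an available protein sequence were dropped. The binding signal, a within-array Z-score, was averaged across arrays of the same protein sequence and across linkers. Negative scores can be read as non-binding.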
# [2] = system: Neu5Ac(a2-6)Gal(b1-4)GlcNAc(b1-2)Man(a1-6)[GlcNAc(b1-2)Man(a1-3)]Man(b1-4)GlcNAc(b1-4)GlcNAc
# Summary of the method: as §1
# [3] = system: Neu5Ac(a2-6)Gal(b1-4)GlcNAc(b1-2)Man(a1-6)[Gal(b1-4)GlcNAc(b1-2)Man(a1-3)]Man(b1-4)GlcNAc(b1-4)GlcNAc
# Summary of the method: as §1
# [4] = system: Neu5Ac(a2-6)Gal(b1-4)GlcNAc(b1-2)Man(a1-3)[Neu5Ac(a2-6)Gal(b1-4)GlcNAc(b1-2)Man(a1-6)]Man(b1-4)GlcNAc(b1-4)GlcNAc
# Summary of the method: as §1
# [5] = system: Neu5Ac(a2-6)Gal(b1-4)GlcNAc(b1-2)Man(a1-3)[GlcNAc(b1-2)Man(b1-4)GlcNAc(b1-2)Man(a1-6)]Man(b1-4)GlcNAc(b1-4)GlcNAc
# Summary of the method: as §1
# [6] = system: Neu5Ac(a2-6)Gal(b1-4)GlcNAc(b1-2)Man(a1-3)[Neu5Ac(a2-6)Gal(b1-4)GlcNAc(b1-2)Man(a1-6)]Man(b1-4)GlcNAc(b1-4)[Fuc(a1-6)]GlcNAc
# Summary of the method: as §1
# [7] = system: Neu5Ac(a2-6)Gal(b1-4)GlcNAc(b1-2)Man(a1-3)[GlcNAc(b1-4)][Neu5Ac(a2-6)Gal(b1-4)GlcNAc(b1-2)Man(a1-6)]Man(b1-4)GlcNAc(b1-4)GlcNAc
# Summary of the method: as §1
# [8] = system: Neu5Ac(a2-6)Gal(b1-4)GlcNAc(b1-2)Man(a1-3)[Man(a1-6)]Man(b1-4)GlcNAc(b1-4)GlcNAc
# Summary of the method: as §1
# [9] = system: Neu5Ac(a2-6)Gal(b1-4)GlcNAc(b1-2)Man(a1-3)[GlcNAc(b1-2)Man(a1-6)]Man(b1-4)GlcNAc(b1-4)GlcNAc
# Summary of the method: as §1
# [10] = system: Neu5Ac(a2-6)Gal(b1-4)GlcNAc(b1-2)Man(a1-6)[Man(a1-3)]Man(b1-4)GlcNAc(b1-4)GlcNAc
# Summary of the method: as §1
# Sequence of Aggrecan (Rattus norvegicus), NP_071526 (chain, as listed by the source): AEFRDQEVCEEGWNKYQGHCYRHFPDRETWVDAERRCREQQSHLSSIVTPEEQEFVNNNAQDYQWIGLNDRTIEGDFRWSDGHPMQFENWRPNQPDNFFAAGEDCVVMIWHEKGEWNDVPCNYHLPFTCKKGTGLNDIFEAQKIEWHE
# Sequence of PILRa (Mus musculus), Q2YSF3 (Q2YSF3 entry or part of it): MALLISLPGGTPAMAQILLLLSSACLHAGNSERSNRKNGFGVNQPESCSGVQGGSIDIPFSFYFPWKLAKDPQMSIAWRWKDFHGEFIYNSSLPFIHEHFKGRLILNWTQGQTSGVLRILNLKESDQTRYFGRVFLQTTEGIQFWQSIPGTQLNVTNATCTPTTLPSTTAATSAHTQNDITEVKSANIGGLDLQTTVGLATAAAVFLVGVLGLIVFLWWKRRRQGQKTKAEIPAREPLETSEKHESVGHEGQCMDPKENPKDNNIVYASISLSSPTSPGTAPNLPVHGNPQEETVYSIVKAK
# Sequence of CHI3L1 (Homo sapiens), P36222 (P36222 whole entry): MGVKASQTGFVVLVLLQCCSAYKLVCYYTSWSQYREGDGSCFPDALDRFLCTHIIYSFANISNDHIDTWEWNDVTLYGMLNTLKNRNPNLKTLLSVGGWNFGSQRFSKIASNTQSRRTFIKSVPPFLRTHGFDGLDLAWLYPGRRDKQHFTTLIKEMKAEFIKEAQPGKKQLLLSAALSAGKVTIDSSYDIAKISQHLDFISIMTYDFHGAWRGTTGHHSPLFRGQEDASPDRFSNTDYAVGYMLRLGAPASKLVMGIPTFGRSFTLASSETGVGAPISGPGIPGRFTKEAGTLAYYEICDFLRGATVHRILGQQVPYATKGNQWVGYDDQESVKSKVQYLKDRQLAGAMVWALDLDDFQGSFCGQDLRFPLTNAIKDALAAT
# Sequence of PILRb (Mus musculus), Q2YSF2 (Q2YSF2 entry or part of it): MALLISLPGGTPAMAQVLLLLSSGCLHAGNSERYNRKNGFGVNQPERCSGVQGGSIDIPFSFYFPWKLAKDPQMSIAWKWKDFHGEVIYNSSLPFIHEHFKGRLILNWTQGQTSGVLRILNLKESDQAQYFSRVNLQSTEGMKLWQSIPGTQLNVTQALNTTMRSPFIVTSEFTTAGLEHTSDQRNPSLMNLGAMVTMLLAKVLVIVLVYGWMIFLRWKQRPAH
# Sequence of CHT (Homo sapiens) (chain, as listed by the source): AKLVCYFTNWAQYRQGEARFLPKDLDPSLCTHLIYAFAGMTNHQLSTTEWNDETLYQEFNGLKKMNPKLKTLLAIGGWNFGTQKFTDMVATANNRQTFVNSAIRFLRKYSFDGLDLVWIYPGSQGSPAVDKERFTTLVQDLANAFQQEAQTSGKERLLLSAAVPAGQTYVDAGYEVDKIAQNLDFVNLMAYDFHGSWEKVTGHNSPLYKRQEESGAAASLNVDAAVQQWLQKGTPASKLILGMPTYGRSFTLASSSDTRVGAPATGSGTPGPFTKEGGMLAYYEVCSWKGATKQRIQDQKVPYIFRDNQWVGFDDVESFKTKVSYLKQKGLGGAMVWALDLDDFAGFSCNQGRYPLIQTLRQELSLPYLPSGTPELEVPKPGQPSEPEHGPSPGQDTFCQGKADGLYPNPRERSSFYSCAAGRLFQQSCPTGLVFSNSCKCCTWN
# Sequence of SRLC (Mus musculus), Q8VIF6 (Q8VIF6 other isoform, or with tags, fused parts or gaps): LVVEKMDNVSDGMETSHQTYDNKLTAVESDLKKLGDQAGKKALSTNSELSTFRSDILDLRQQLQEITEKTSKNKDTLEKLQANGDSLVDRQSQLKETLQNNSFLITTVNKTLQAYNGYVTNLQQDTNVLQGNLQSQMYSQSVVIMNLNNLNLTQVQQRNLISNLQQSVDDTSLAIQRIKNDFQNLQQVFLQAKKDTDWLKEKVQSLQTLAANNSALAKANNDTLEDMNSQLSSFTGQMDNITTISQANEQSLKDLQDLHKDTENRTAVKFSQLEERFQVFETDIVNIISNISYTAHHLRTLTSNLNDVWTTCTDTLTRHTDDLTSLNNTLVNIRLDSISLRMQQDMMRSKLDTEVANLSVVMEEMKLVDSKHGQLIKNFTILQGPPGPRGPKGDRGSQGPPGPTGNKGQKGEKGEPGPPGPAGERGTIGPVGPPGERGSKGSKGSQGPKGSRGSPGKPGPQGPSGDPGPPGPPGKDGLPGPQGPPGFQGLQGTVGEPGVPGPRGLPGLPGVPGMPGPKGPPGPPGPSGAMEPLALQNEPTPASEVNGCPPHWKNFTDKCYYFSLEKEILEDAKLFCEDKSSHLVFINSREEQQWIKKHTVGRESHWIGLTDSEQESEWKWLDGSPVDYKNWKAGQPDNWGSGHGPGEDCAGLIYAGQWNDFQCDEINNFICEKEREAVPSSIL
# Sequence of C3b (Homo sapiens), P01024 (P01024 23-667): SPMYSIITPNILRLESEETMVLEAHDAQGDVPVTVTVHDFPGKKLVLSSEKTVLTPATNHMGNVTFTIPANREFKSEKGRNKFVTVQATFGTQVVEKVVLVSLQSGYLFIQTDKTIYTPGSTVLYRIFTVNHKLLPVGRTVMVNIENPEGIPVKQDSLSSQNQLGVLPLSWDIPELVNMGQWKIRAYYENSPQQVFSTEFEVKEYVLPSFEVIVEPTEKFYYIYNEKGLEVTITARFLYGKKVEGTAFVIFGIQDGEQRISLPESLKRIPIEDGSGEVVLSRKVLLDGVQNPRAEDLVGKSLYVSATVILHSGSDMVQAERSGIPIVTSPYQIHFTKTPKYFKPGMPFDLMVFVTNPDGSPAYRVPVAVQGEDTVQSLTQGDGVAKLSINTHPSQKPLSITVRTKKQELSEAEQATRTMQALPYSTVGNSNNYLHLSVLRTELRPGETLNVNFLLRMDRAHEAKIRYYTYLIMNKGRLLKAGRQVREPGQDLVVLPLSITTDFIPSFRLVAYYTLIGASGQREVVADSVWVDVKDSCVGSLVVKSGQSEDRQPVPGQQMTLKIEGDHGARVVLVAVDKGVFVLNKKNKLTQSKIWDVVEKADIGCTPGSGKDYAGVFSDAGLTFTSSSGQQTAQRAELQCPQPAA
substance,measurement,setting,value
"Siglec-8 (Homo sapiens), Q9NYZ4",glycan array binding signal (z-score),[1],-0.178
same,glycan array binding signal (z-score),[1]; mutation: R125K,0.093
same,glycan array binding signal (z-score),[2]; mutation: R125K,-0.193
"PILRa (Mus musculus), Q2YSF3",glycan array binding signal (z-score),[1],-0.195
same,glycan array binding signal (z-score),[3],1.22
CHT (Homo sapiens),glycan array binding signal (z-score),"[4]; mutation: D138V, E140I",0.642
"CHI3L1 (Homo sapiens), P36222",glycan array binding signal (z-score),[5],-0.028
same,glycan array binding signal (z-score),[6],-0.039
"C3b (Homo sapiens), P01024",glycan array binding signal (z-score),[4],0.001
MpAFP RI GFP (Marinomonas primoryensis),glycan array binding signal (z-score),[7],-0.435
same,glycan array binding signal (z-score),[8],0.118
same,glycan array binding signal (z-score),[6],2.72
same,glycan array binding signal (z-score),[2],-0.058
"SRLC (Mus musculus), Q8VIF6",glycan array binding signal (z-score),[4],-0.158
"PILRb (Mus musculus), Q2YSF2",glycan array binding signal (z-score),[2],-0.407
"Aggrecan (Rattus norvegicus), NP_071526",glycan array binding signal (z-score),[9],-0.152
same,glycan array binding signal (z-score),[2],-0.187
same,glycan array binding signal (z-score),[10],-0.224
